This note sets out measurements from PubChem BioAssay (EPA / NIEHS).

Structures are written as SMILES. Calls of active or inactive are those of the source. Rule for the calls: active = hit-call score of the fitted dose curve at least 0.9, where 1 is the maximum; inactive = score below 0.9.

The nature of the experiment: APR_HepG2_StressKinase_24hr: Apredica 24-hour HepG2 Assay for Stress Kinase (AID 2282922). The note with it: HepG2 stress kinase (phospho-c-Jun) imaging, actives raise or lower the signal. The method, then:
APR_HepG2_24hr is a cell-based, multiplexed-readout assay that uses HepG2, a human liver cell line, with measurements taken at 24 hours after chemical dosing in a 384-well plate.APR_HepG2_StressKinase_24hr is one of 10 assay component(s) measured or calculated from the APR_HepG2_24hr assay. It is designed to make measurements of enzyme activity, a form of enzyme reporter, as detected with fluorescence intensity signals by HCS Fluorescent Imaging technology.Data from the assay component APR_HepG2_StressKinase_24hr was analyzed into 1 assay endpoint. This assay endpoint, APR_HepG2_StressKinase_24hr, was analyzed with bidirectional fitting relative to DMSO as the negative control and baseline of activity. Using a type of enzyme reporter, measures of protein for gain or loss-of-signal activity can be used to understand the signaling at the pathway-level as they relate to the gene . Furthermore, this assay endpoint can be referred to as a primary readout, because this assay has produced multiple assay endpoints where this one serves a signaling function. To generalize the intended target to other relatable targets, this assay endpoint is annotated to the cell cycle intended target family, where the subfamily is stress response.
Cells were treated with dimethyl sulfoxide (DMSO) as a solvent control at a final concentration of 0.5% v/v or with compounds in DMSO with a resulting final DMSO concentration of 0.5% v/v. Compound treatment was done at concentrations of 0.39, 0.78, 1.56, 3.12, 6.24, 12.5, 25, 50, 100, and 200 uM in duplicate on each plate. Cells were treated with compounds for 1, 24, or 72 hr. Carbonyl […] m-chloro-phenylhydrazone (CCCP) and taxol were used as positive controls for mitochondrial function and cytoskeletal stability, respectively; DMSO served as the negative control for this experiment. Cells were fixed by the direct addition of 50 uL formaldehyde in Hank's Balanced Salt Solution (HBSS) to a final concentration of 3.7%. After incubation in the fixation medium for 30 min at room temperature (293-298 K), cells were rinsed twice with HBSS and treated with cell permeabilization buffer (16 uL of 0.5% Triton X-100) for 10 min at room temperature (293-298 K) before labeling. For mitochondrial membrane potential and mitochondrial measurements, pre-fixed cells were incubated with 50 uL of MitoTracker Red CMXRos (Invitrogen) at a concentration of 250 nM for 30 min before fixation. In the remaining cases, post-fixed cells were labeled by incubation with a multiplexed mixture of primary antibodies in HBSS for 60 min at room temperature (293-298 K) to detect immunoreactivity of c-Jun (1:500), phospho-histone H3 (1:100), phospho-histone H2A.x (1:200), p53 (1:400), alpha-tubulin (1:200) and Hoechst 33342 (2 ug/mL). Cells were labeled for multiplexed imaging on two separate plates: a) Hoechst 33342, MitoTracker Red, phospho-histone H3, and alpha-tubulin, and b) Hoechst 33342, phospho-histone H2A.x, and c-Jun. A final rinse with HBSS (50 uL) was performed before analysis. The primary and secondary antibodies for the proteins were phospho-histone H3 (rabbit anti-phospho-histone H3 and FITC-donkey anti-rabbit IgG), phospho-histone H2A.x (mouse anti-phospho-histone H2A.x and FITC-donkey anti-mouse IgG), c-Jun (rabbit anti-phospho-c-Jun and Cy3-donkey anti-rabbit IgG), p53 (sheep anti-p53 and Cy5-donkey anti-sheep IgG), alpha-tubulin (mouse anti-alpha-tubulin and Cy5-donkey anti-mouse IgG). These antibodies are available as the CellCiphr HepG2 assay kit (Millipore).Digital images of each well were captured using a Cellomics ArrayScan VTI (Thermo Scientific Cellomics) (0.8 NA objective, 0.63x optical coupler, and XF-93 filter set) at 20x magnification. The images were acquired using the autofocus feature of the ArrayScan instrument, which entails the following steps. First, the camera focuses on channel 1 (Hoechst 33342), where nuclei are identified. Second, a Z offset of 1 um is used for capturing mitochondria (MitoTracker Red). […]
For `c1cc2ccc3cccc4ccc(c1)c2c34`, the molecule was called inactive.

In the case of `ClC1=C(Cl)[C@]2(Cl)[C@@H]3[C@@H]4C[C@@H]([C@H]5O[C@@H]45)[C@@H]3[C@@]1(Cl)C2(Cl)Cl`, the outcome was inactive.

With `N#Cc1ccc(N(CC(N)=O)CC(F)(F)F)cc1C(F)(F)F`, the result was inactive.

As for `c1ccc(-c2ccccc2)cc1`, the molecule was called inactive.

With `O=C(O)C(F)(F)C(F)(F)C(F)(F)C(F)(F)C(F)(F)C(F)(F)C(F)(F)C(F)(F)F`, the outcome was inactive.

Take `O=C(NC(=O)c1cc(F)c(F)cc1Cl)Nc1cc(F)ccc1N1CCC(C(=O)O)CC1`: the molecule was called inactive.

As for `C=CC(N)=O`, the outcome was inactive.

In the case of `C[C@]12CCC(=O)C=C1CC[C@@H]1[C@@H]2CC[C@@]2(C)[C@H]1CC[C@]2(C)O`, the outcome was inactive.

For the molecule `COc1ccc(O)c(C(C)(C)C)c1`, the outcome was inactive.

Turning to `Nc1ccc(-c2ccc(N)cc2)cc1`, the result was inactive.

On to `O=C(O)C(F)(F)C(F)(F)C(F)(F)C(F)(F)C(F)(F)F`, for which the molecule was called inactive.

Take `O=C(NC(=O)c1c(F)cccc1F)Nc1cc(Cl)c(OC(F)(F)C(F)F)c(Cl)c1`: the call was inactive.

As to `CCSC(=O)N(CC)C1CCCCC1`, the result was inactive.

Regarding `O=C(O)C(F)(F)C(F)(F)C(F)(F)C(F)(F)C(F)(F)C(F)(F)C(F)(F)C(F)(F)C(F)(F)F`, the molecule was called inactive.

In the case of `Clc1ccc(C(c2ccccc2Cl)C(Cl)(Cl)Cl)cc1` (stereo not given), the AC50 (as a rule, the concentration at which the activity in the assay is half-maximal) was 114 µM (active).

As for `CCOCCOC(C)=O`, the result was inactive.

For the molecule `ClC1=C(Cl)[C@]2(Cl)[C@@H]3[C@H]4C[C@H]([C@@H]5O[C@H]45)[C@@H]3[C@@]1(Cl)C2(Cl)Cl`, the call was inactive.

With `COS(=O)(=O)OC`, the call was inactive.

For `Cc1cccc([N+](=O)[O-])c1`, the outcome was inactive.

`O=C(N[C@H]1CN2CCC1CC2)c1cc2ccoc2cn1`: the outcome was inactive.

For `O=NN(c1ccccc1)c1ccccc1`, the call was inactive.

As to `Cc1cc(-c2ccc(N)c(C)c2)ccc1N`, the call was inactive.

Consider `C=CC(=O)NCNC(=O)C=C`, for which the molecule was called inactive.

For `CC(C)C(=O)OCC(C)(C)C(OC(=O)C(C)C)C(C)C` (stereo not given), the molecule was classed as inactive.

Turning to `CC(C)(O)C(=O)Nc1ccc([N+](=O)[O-])c(C(F)(F)F)c1`, the molecule was classed as inactive.

Turning to `CCCN(CCC)N=O`, the molecule was called inactive.

For `CN(C)c1nc(=O)n(C2CCCCC2)c(=O)n1C`, the molecule was classed as inactive.

In the case of `CC1=C2C[C@H]3[C@@H](CC=C4C[C@@H](O)CC[C@@]43C)[C@@H]2CC[C@]12O[C@@H]1C[C@H](C)CN[C@H]1[C@H]2C`, the result was inactive.

Turning to `Cc1ccccc1O`, the result was inactive.

As to `Oc1ccc(Cl)cc1Cl`, the result was inactive.

In the case of `CC(C)(c1ccccc1)c1ccc(O)cc1`, the call was inactive.

As to `Cc1ccccc1[N+](=O)[O-]`, the outcome was inactive.

Consider `ClC(Cl)=C(c1ccc(Cl)cc1)c1ccc(Cl)cc1`, for which the molecule was called inactive.

With `CN(C)CCO`, the result was inactive.

For the molecule `CCCCCCOC(=O)c1ccccc1C(=O)OCCCCCC`, the molecule was called inactive.

As to `Oc1c(Cl)c(Cl)c(Cl)c(Cl)c1Cl`, the outcome was inactive.

Take `Cc1ccc(O)c(C)c1`: the result was inactive.

For `Nn1cnnc1`, the result was inactive.

As to `C[C@]12CCC(=O)C=C1CC[C@@H]1[C@@H]2CC[C@]2(C)C(=O)CC[C@@H]12`, the molecule was classed as inactive.

On to `CO/C=C(/C(=O)OC)c1ccccc1COc1cccc(C(F)(F)F)n1`, for which the molecule was called inactive.
